# Results filed as inconclusive are left out. Entries that show only a call come without a potency. Active and inactive are the calls of the source. Unless noted, calls come from the whole dose curve.
# What was measured:
# [1] = biological target: Cytochrome P450 3A4 (Homo sapiens) (UniProt P08684); test: qHTS Assay for Inhibitors and Substrates of Cytochrome P450 3A4 (AID 884; active = well fitted curve in the direction sought with a large enough effect; an effect the other way counts as inactive or inconclusive; note: nearly all actives have a fitted effect of over 50% in size)
# Cytochrome P450 3A4 (Homo sapiens), sequence (P08684 whole entry, looked up): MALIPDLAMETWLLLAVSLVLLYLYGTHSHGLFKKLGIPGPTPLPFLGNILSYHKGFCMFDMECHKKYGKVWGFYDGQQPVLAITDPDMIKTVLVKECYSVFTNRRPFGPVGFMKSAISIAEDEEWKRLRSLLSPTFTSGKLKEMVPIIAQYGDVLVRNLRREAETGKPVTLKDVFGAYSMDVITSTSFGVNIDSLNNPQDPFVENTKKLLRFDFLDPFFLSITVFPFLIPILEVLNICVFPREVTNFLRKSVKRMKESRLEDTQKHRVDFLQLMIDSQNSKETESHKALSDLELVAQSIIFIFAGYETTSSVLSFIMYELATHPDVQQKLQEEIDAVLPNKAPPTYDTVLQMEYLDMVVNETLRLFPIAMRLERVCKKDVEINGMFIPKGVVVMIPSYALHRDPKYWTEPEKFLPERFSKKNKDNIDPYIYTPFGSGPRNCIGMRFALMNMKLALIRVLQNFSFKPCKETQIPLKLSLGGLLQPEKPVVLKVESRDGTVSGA
# How it was run: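 20 nM human CYP3A4 with 25 uM Luciferin-PPXE (at KM) in 200 mM KPO4, preincubated 10 min with compound; NADPH regeneration started a 60 min RT reaction. Luciferin detected by luminescence, normalized to 57 uM ketoconazole as full inhibition.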
# [2] = Confirmation and Secondary Assay for Modulators of Hemoglobin Beta Chain Splicing at IVS2 654 locus (AID 910; active = well fitted curve in the direction sought with a large enough effect; an effect the other way counts as inactive or inconclusive;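 note: HeLa cells stably carrying EGFP split by mutant beta-globin IVS2-654 intron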)
# How it was run: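 HeLa cells stably expressing EGFP interrupted by β-globin IVS2-654 intron, seeded overnight in Opti-MEM/2% FCS, then treated 2 days at 37 °C. Restored splicing read as total peak GFP intensity per well by laser scanning cytometry (488 nm excitation, 500–520 nm emission); 500 nM antisense PNA as control.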
# [3] = Confirmation and Secondary Assay for Modulators of Hemoglobin Beta Chain Splicing at IVS2 705 locus (AID 930; active = well fitted curve in the direction sought with a large enough effect; an effect the other way counts as inactive or inconclusive;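 note: HeLa cells stably expressing the EGFP-705 splicing reporter; GFP fluorescence per well restored by corrected splicing of the IVS2-705 intron in EGFP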)
# How it was run: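 HeLa EGFP-705 reporter; 500 cells/well, o/n 37C 5% CO2; cpd 2 d; 488 ex/500-520 em laser scan; total peak GFP intensity/well. Ref: 500 nM […] antisense PNA.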
# [4] = qHTS Assay for Lipid Storage Modulators (AID 1519); details: Drosophila S3 cells, BODIPY lipid droplet/cell ratio, laser cytometry, cells loaded with oleic acid
# How it was run: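 Cells seeded at 5,000 per well were treated with compounds over a concentration series and loaded with oleic acid (400 uM, as added). Lipid droplet fluorescence (488 nm excitation, 500-530 nm channel) was read by laser-scanning cytometry and normalized to 20 uM Triacsin C.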
# [5] = biological target: Ubiquitin carboxyl-terminal hydrolase 1 (Homo sapiens) (UniProt O94782); test: Inhibitors of USP1/UAF1: Pilot qHTS (AID 504865; active = well fitted curve in the direction sought with a large enough effect; an effect the other way counts as inactive or inconclusive;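 note: rhodamine fluorescence freed from ubiquitin-rhodamine substrate followed over time; top concentration of the series differs between compounds; nearly all actives have a fitted effect of over 35% in size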)
# Ubiquitin carboxyl-terminal hydrolase 1 (Homo sapiens), sequence (O94782 whole entry, looked up): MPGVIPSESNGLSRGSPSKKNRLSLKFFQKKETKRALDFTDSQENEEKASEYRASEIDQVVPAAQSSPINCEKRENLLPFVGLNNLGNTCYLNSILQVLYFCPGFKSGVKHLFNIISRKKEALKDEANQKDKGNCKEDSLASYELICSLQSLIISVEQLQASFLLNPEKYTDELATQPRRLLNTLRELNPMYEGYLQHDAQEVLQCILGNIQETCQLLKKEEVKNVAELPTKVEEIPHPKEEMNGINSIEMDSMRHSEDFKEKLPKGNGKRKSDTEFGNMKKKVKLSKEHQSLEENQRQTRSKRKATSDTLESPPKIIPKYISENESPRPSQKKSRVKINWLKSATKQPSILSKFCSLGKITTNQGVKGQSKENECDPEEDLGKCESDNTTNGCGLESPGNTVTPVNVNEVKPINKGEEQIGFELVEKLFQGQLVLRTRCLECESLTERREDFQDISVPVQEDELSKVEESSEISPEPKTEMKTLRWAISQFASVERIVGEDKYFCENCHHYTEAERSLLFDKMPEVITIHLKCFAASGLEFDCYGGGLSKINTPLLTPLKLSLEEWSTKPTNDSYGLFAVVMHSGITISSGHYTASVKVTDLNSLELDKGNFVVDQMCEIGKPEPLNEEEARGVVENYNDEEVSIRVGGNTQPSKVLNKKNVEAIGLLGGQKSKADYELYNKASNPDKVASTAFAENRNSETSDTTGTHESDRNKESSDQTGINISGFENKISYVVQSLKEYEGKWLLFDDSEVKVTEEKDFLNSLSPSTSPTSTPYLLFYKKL
# How it was run: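 Enzyme-free wells gave the negative control, while test wells held 1nM USP1/UAF1 preincubated with compound for 15 min at room temperature. Ub-Rho at 150nM final started the reaction, and fluorescence at 480/540 nm was recorded kinetically.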
# [6] = biological target: Estrogen receptor (Homo sapiens) (UniProt P03372); test: qHTS assay for small molecule antagonists of estrogen receptor alpha signaling (AID 588513; active = well fitted curve in the direction sought with a large enough effect in the signal ratio, with a control signal flat, not every such curve was filed as active; the % refers to the signal ratio)
# Estrogen receptor (Homo sapiens), sequence (P03372 whole entry, looked up): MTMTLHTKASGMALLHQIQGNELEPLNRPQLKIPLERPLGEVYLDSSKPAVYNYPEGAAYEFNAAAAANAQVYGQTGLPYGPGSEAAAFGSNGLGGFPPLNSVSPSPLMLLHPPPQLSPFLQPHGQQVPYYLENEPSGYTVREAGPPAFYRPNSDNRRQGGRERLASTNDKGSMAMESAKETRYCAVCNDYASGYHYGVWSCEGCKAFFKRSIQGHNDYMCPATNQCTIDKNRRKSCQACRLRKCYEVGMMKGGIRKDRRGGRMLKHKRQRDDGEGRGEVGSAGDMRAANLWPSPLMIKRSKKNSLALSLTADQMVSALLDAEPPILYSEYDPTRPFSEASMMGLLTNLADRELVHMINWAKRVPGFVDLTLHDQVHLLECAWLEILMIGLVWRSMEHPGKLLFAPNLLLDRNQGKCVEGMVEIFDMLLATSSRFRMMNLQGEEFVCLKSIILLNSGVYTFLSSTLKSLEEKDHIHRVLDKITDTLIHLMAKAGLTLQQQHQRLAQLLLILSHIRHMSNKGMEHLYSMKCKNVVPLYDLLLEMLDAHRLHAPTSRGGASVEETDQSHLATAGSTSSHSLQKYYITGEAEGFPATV
# How it was run: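 Antagonist-mode qHTS in ER-alpha-UAS-bla HEK 293 cells: compound titration, 0.5nM estradiol for 18 h, CCF4 fluorescence, Hill-derived IC50.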
# [7] = biological target: Estrogen receptor (Homo sapiens) (UniProt P03372); test: qHTS assay for small molecule agonists of estrogen receptor alpha signaling (AID 588514); note: nearly all actives have a fitted effect of over 70% in size
# How it was run: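 Cells were plated at 5000/well, incubated 4 hrs at 37 C, dosed with compound titration series, incubated 18 hrs at 37 C, loaded with CCF4 dye for 2 hrs at RT, then fluorescence was read.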
# [8] = biological target: Bile acid receptor (Homo sapiens) (UniProt Q96RI1); test: qHTS assay for small molecule antagonists of farnesoid X receptor signaling (AID 588526)
# Bile acid receptor (Homo sapiens), sequence (Q96RI1 whole entry, looked up): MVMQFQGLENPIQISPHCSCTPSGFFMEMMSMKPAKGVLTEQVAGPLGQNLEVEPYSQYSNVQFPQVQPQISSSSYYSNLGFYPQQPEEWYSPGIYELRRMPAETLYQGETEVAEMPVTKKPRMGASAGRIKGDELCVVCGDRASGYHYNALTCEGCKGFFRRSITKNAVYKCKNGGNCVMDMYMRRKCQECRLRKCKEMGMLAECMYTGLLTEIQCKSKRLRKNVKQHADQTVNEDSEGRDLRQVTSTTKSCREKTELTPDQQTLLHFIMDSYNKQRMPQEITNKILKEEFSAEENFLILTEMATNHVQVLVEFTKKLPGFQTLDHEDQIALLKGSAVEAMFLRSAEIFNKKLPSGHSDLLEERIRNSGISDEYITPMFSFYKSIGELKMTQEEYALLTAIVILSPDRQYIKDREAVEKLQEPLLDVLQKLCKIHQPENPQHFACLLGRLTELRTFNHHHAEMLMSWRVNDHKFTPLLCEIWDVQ
# How it was run: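 Antagonist mode: titrated compounds tested against chenodeoxycholic acid stimulation (normalized to 50 uM CDCA and DMSO) in GeneBLAzer HEK293T cells for 16 h. Beta-lactamase read by CCF4 fluorescence; IC50 from Hill fits.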
# [9] = biological target: Bile acid receptor (Homo sapiens) (UniProt Q96RI1); test: qHTS assay for small molecule agonists of farnesoid X receptor signaling (AID 588527); details: HEK293T FXR-UAS-bla, beta-lactamase ratio, 16 h; stronger effect = higher value
# How it was run: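 Quantitative HTS used FXR-UAS-bla HEK293T cells with 16 h compound incubation at 37 C. EC50 values came from concentration-response curves normalized to chenodeoxycholic acid.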
# [10] = biological target: Glucocorticoid receptor (Homo sapiens) (UniProt P04150); test: qHTS assay for small molecule antagonists of glucocorticoid receptor signaling (AID 588533; active = well fitted inhibition curve with a large enough effect in the signal ratio, with a control signal flat, not every such curve was filed as active; the % refers to the signal ratio)
# How it was run: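 Antagonist-mode qHTS: compound titrations added to GRE-bla HeLa cells, then dexamethasone 2 nM final; 18 h, 37 C. CCF4 FRET fluorescence normalized to dexamethasone and DMSO; IC50 from Hill fit.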
# [11] = biological target: Peroxisome proliferator-activated receptor delta (Homo sapiens) (UniProt Q03181); test: qHTS assay for small molecule agonists of peroxisome proliferator-activated receptor delta signaling (AID 588534)
# Peroxisome proliferator-activated receptor delta (Homo sapiens), sequence (Q03181 whole entry, looked up): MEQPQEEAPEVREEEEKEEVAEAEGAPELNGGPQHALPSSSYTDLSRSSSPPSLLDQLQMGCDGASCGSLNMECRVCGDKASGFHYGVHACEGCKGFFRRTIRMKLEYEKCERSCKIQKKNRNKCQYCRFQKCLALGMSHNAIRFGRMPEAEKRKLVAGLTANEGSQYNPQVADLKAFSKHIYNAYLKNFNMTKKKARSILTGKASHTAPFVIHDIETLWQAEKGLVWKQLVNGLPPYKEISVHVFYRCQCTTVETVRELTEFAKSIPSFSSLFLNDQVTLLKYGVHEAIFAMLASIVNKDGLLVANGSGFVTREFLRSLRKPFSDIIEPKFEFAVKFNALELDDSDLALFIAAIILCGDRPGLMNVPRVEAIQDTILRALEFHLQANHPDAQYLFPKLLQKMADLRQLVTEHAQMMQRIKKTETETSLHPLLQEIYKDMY
# How it was run: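 Fluorescence from CCF4 substrate cleavage by beta-lactamase reporter, read 2 hrs at RT, measured agonist activity. Compounds were tested with 18 hrs exposure at 37 C. Concentration-response data fitted to Hill equation.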
# [12] = qHTS assay for small molecule antagonists of peroxisome proliferator-activated receptor delta signaling (AID 588535; active = well fitted inhibition curve with a large enough effect in the signal ratio, with a control signal flat, not every such curve was filed as active; the % refers to the signal ratio;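 for max response: cells co-treated with a PPAR-delta agonist as stimulator during compound exposure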); details: HEK293T PPARd-UAS-bla, beta-lactamase FRET ratio, 18 h; 460 nm channel
# How it was run: (§1)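 Antagonist-mode beta-lactamase reporter (GeneBLAzer PPAR-delta-UAS-bla) in HEK293T cells, 2% charcoal/dextran FBS, 4000 cells/well. Compound titrations, 18 h at 37 C; CCF4 ratio read, IC50 and efficacy from Hill fits.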
# [13] = biological target: Peroxisome proliferator-activated receptor delta (Homo sapiens) (UniProt Q03181); test: as above
# How it was run: as §1
# [14] = biological target: Peroxisome proliferator-activated receptor gamma (Homo sapiens) (UniProt P37231); test: qHTS assay for small molecule antagonists of peroxisome proliferator-activated receptor gamma signaling (AID 588537; active = well fitted inhibition curve with a large enough effect in the signal ratio, with a control signal flat, not every such curve was filed as active; the % refers to the signal ratio;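 note: reporter cells co-stimulated with 50 nM rosiglitazone agonist during compound treatment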)
# How it was run: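 PPARγ-UAS-bla HEK293 cells (3000/well) in 1% charcoal/dextran-stripped FBS are treated with compound, then stimulated with 50 nM rosiglitazone for 16 h at 37 °C. Read-out is CCF4 β-lactamase fluorescence after 2 h at RT. IC50 comes from Hill fits normalised to rosiglitazone and DMSO.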
# [15] = biological target: Vitamin D3 receptor (Homo sapiens) (UniProt P11473); test: qHTS assay for small molecule antagonists of vitamin D receptor signaling (AID 588541);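 note: receptor activated by calcitriol during compound treatment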
# Vitamin D3 receptor (Homo sapiens), sequence (P11473 whole entry, looked up): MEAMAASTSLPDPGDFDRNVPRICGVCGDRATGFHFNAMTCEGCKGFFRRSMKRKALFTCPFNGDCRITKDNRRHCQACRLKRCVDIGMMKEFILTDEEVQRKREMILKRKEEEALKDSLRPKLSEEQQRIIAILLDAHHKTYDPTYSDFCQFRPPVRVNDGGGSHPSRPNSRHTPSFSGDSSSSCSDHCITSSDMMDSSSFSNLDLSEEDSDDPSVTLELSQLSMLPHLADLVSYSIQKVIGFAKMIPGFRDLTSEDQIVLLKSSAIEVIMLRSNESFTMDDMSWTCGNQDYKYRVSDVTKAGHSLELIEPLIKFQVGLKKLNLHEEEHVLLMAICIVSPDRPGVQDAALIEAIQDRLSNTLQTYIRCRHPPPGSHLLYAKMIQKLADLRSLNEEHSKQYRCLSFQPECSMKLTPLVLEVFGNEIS
# How it was run: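 VDR-UAS-bla HEK293T cells in 2% charcoal-stripped FBS were stimulated with 1-alpha,25-dihydroxyvitamin D3 (3 nM final) plus compound for 16 h at 37 C. The beta-lactamase CCF4 readout was normalized to 50 nM agonist and DMSO, and Hill fits gave IC50.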
# [16] = biological target: Vitamin D3 receptor (Homo sapiens) (UniProt P11473); test: qHTS assay for small molecule agonists of vitamin D receptor signaling (AID 588543)
# How it was run: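 Measured: β-lactamase reporter activity (CCF4, 405 nm excitation, 460/530 nm emission) in HEK293T VDR-UAS-bla cells after 16 h compound exposure at 37 °C. Normalization against 50 nM 1α,25-dihydroxyvitamin D3 and DMSO; Hill-fit EC50.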
# [17] = qHTS assay for small molecule agonists of retinoid X receptor alpha signaling (AID 588544); details: HEK293T RXRa-UAS-bla, beta-lactamase reporter, 18 h; 530 nm emission
# [18] = biological target: Retinoic acid receptor RXR-alpha (Homo sapiens) (UniProt P19793); test: as above
# Retinoic acid receptor RXR-alpha (Homo sapiens), sequence (P19793 whole entry, looked up): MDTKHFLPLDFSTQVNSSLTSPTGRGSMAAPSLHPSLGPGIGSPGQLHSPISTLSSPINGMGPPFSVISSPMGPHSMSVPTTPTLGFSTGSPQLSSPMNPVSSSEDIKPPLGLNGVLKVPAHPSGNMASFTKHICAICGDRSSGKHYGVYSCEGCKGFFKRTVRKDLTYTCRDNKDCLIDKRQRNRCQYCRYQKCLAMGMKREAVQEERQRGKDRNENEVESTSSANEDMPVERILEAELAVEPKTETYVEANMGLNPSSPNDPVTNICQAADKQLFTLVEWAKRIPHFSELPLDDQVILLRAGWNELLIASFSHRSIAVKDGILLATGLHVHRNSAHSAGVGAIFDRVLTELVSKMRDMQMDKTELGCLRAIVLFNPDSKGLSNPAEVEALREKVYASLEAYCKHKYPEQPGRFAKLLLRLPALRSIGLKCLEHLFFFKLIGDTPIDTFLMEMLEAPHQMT
# [19] = biological target: Thyroid hormone receptor beta (Homo sapiens) (UniProt P10828); test: qHTS assay for small molecule agonists of thyroid hormone receptor beta signaling (AID 588545)
# Thyroid hormone receptor beta (Homo sapiens), sequence (P10828 whole entry, looked up): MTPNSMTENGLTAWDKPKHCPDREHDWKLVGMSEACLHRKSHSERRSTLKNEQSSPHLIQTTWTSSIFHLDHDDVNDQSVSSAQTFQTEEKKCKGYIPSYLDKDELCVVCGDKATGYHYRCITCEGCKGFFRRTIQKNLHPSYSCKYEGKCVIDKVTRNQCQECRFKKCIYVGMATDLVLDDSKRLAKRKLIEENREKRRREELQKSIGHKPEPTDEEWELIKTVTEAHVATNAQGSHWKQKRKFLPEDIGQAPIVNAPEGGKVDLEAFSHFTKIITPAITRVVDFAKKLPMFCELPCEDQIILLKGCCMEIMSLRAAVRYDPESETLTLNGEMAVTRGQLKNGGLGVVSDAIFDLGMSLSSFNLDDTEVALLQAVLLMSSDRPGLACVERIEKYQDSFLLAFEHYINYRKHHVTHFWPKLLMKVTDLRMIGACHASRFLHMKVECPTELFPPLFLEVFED
# How it was run: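 TR-UAS-bla-GripTite HEK 293 cells in medium with 2% charcoal/dextran FBS, 0.1 mM NEAA and 1 mM sodium pyruvate were treated with titrated compounds for 18 hrs at 37 C. Beta-lactamase reporter was read with CCF4 dye (ex 405, em 460/530 nm); EC50 from Hill fits.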
# [20] = qHTS assay for small molecule antagonists of retinoid X receptor alpha signaling (AID 588546; active = well fitted inhibition curve with a large enough effect in the signal ratio, with a control signal flat, not every such curve was filed as active; the % refers to the signal ratio;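 note: cells stimulated with 9-cis-retinoic acid as agonist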); details: HEK293T RXRa-UAS-bla, beta-lactamase ratio, antagonist mode; measured here: W530 green channel, cytotoxicity proxy
# How it was run: (§2)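 Beta-lactamase reporter inhibition, read as CCF4 fluorescence ratio (ex 405, em 460/530 nm) after 2 h at RT. HEK293T UAS-bla cells, 2500/well, were stimulated with 9-cis-RA at 500 or 100 nM final alongside test compound for 18 h at 37 C.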
# [21] = biological target: Retinoic acid receptor RXR-alpha (Homo sapiens) (UniProt P19793); test: as above; details: HEK293T RXRa-UAS-bla, beta-lactamase ratio, antagonist mode
# How it was run: as §2
# [22] = biological target: Thyroid hormone receptor beta (Homo sapiens) (UniProt P10828); test: qHTS assay for small molecule antagonists of thyroid hormone receptor beta signaling (AID 588547; active = well fitted inhibition curve with a large enough effect in the signal ratio, with a control signal flat, not every such curve was filed as active; the % refers to the signal ratio;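 note: cells stimulated with 0.4 nM T3 agonist during compound exposure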); details: TR-UAS-bla HEK293, beta-lactamase ratio, antagonist mode, 18 h
# How it was run: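 TR-UAS-bla GripTite HEK293 cells in 2% charcoal/dextran FBS medium; compounds 0.59 nM to 92 uM with T3 at 0.4nM final, 18 h at 37 C. Beta-lactamase read by CCF4 fluorescence (460/530 nm); Hill fits gave IC50 and efficacy.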
# [23] = qHTS assay for small molecule agonists of the antioxidant response element (ARE) signaling pathway (AID 651741; active = well fitted activation curve with a large enough effect in the signal ratio; the % refers to the signal ratio)
# How it was run: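 CellSensor ARE-bla HepG2 cells (2,000/well) carrying ARE-driven beta-lactamase, exposed 16 h at 37 C. LiveBLAzer B/G FRET substrate added for 2 h at room temperature; fluorescence intensity read.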
# [24] = qHTS assay for small molecule activators of the p53 signaling pathway (AID 651743; active = well fitted activation curve with a large enough effect in the signal ratio, not every such curve was filed as active; the % refers to the signal ratio); details: HCT-116 p53RE-bla, beta-lactamase FRET ratio, 16 h; activation: stronger effect = higher value
# How it was run: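 p53RE-bla HCT-116 cells carrying a beta-lactamase reporter under p53 response elements were exposed to compounds for 16 hours at 37 C. Reporter activity read as fluorescence after 2 hours at room temperature with LiveBLAzer B/G FRET substrate.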
# [25] = qHTS assay for small molecule activators of the nuclear factor-kappa B (NF-kB) signaling pathway (AID 651749; active = well fitted activation curve with a large enough effect in the signal ratio; the % refers to the signal ratio); details: NF-kB-bla ME-180 cells, beta-lactamase FRET ratio, 16 h; activation: stronger effect = higher value
# How it was run: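 NF-kB-bla ME-180 cells carrying a beta-lactamase reporter under an NF-kB response element, 2,000 cells/well, exposed to compound for 16 hr at 37C; FRET-based beta-lactamase fluorescence read-out of pathway activation.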
# [26] = qHTS assay for environmental chemicals that activate the Aryl hydrocarbon Receptor (AhR) signaling pathway (AID 651777; active = well fitted curve in the direction sought with a large enough effect; an effect the other way counts as inactive or inconclusive; note: nearly all actives have a fitted effect of over 15% in size); details: 1A2-DRE human hepatoma cells, luciferase, 24 h; activation: stronger effect = higher value
# How it was run: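 1A2-DRE human hepatoma reporter line; 1,200 cells/well; cmpd or DMSO 24 h, 37 C/5% CO2; One-Glo 30 min RT; luciferase lum.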
# [27] = biological target: Peroxisome proliferator-activated receptor alpha (Homo sapiens) (UniProt Q07869); test: qHTS assay for small molecule agonists of the peroxisome proliferator-activated receptor alpha (PPARalpha) signaling pathway (AID 651778; active = well fitted curve in the direction sought with a large enough effect; an effect the other way counts as inactive or inconclusive); details: PathHunter PPARalpha complementation, chemiluminescence, 6 h; stronger effect = higher value
# Peroxisome proliferator-activated receptor alpha (Homo sapiens), sequence (Q07869 whole entry, looked up, the tested form may be a part): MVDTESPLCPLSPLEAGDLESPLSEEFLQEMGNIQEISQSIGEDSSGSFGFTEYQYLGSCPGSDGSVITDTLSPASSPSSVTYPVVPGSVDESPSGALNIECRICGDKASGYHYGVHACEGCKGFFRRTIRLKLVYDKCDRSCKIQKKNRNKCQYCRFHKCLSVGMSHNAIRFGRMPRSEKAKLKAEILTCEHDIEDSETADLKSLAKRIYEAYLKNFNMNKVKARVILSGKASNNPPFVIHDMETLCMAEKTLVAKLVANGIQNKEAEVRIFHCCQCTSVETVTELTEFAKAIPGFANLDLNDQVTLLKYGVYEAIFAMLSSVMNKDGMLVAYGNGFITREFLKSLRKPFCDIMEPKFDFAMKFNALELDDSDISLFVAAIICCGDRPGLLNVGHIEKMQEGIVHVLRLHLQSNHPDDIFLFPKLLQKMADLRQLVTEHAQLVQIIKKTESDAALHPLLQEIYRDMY
# How it was run: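 Enzyme-fragment complementation assay in which ligand-bound PPARalpha translocates and forms an active enzyme that generates chemiluminescence. Cells were plated overnight, exposed to compound for 6 hr at 37 C, and then given detection reagent for 60 min at room temperature.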
# [28] = qHTS assay for small molecule agonists of the antioxidant response element (ARE) signaling pathway measured by Nrf2-dependant transcriptional activity (AID 720636; active = well fitted curve in the direction sought with a large enough effect in the repeat runs; an effect the other way counts as inactive or inconclusive;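 note: HepG2 cells with an ARE-driven luciferase reporter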)
# How it was run: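 Cells: ARE-luc HepG2 with Nrf2-responsive luciferase. Medium contained 1% dialyzed FBS. Compound exposure lasted 16 hr at 37 C and 5% CO2, followed by ONE-Glo luciferase detection.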
# [29] = qHTS assay for small molecule agonists of the antioxidant response element (ARE) signaling pathway measured by Nrf2-dependant transcriptional activity - cell viability counter screen (AID 720653; active = well fitted curve in the direction sought with a large enough effect in the repeat runs; an effect the other way counts as inactive or inconclusive); details: ARE-bla HepG2 viability, CellTiter-Glo ATP luminescence, 16 h; stronger effect = lower value
# How it was run: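 ARE-bla HepG2 cells treated with compounds for 16 h at 37C; this counter screen measures viability as intracellular ATP by CellTiter-Glo luminescence after 30 min at room temperature.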
# [30] = qHTS assay for cell viability of HEK293 cells (AID 743288; active = well fitted curve in the direction sought with a large enough effect; an effect the other way counts as inactive or inconclusive; note: nearly all actives have a fitted effect of over 50% in size); details: ATP luminescence (CellTiter-Glo), 18 h; max response: stronger effect = lower value
# How it was run: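 Luminescent ATP quantitation served as the viability read-out. Cells (parental HEK293, 2,000/well) received compounds after at least 5 h at 37 C and were exposed for 18 h before a 30 min room-temperature reagent step.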
# [31] = qHTS assay for cell viability of the p53RE-bla HCT-116 cell line (AID 743292; active = well fitted curve in the direction sought with a large enough effect; an effect the other way counts as inactive or inconclusive; note: nearly all actives have a fitted effect of over 55% in size)
# How it was run: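 HCT-116 p53RE-bla cells seeded 4,000/well; 5 h at 37 C; compound (DMSO) added; 16 h at 37 C; CellTiter-Glo added, 30 min RT; luminescence read.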
# [32] = biological target: Nuclear receptor subfamily 1 group I member 2 (Rattus norvegicus) (UniProt Q9R1A7); test: qHTS assay for small molecule activators of the rat pregnane X receptor (rPXR) signaling pathway (AID 651751; call rule not given here); details: rPXR reporter cells, luciferase (One-Glo), 24 h
# [33] = qHTS assay for small molecule activators of the human pregnane X receptor (PXR) signaling pathway (AID 720659; call rule not given here)
smiles,measurement,setting,value
COc1nc(NC(C)C)nc(NC(C)C)n1,Potency,[1],inactive
same,Potency,[2],inactive
same,Potency,[3],inactive
same,"activity change, negative = inhibition",[4]; at 57.5 µM (top of the series),2.18% (inactive)
same,max response,[4]; measured here: cell count channel max response,-5.5%
same,max response,[4]; measured here: lipid channel max response,-2.96%
same,Potency,[5],inactive
same,Potency,[6],inactive
same,Potency,[7],inactive
same,outcome,[8],inactive
same,activation,[9],0.515% (inactive)
same,Potency,[10],inactive
same,outcome,[11],inactive
same,max response,[12],7.33%
same,Potency,[13],inactive
same,Potency,[14],inactive
same,outcome,[15],inactive
same,outcome,[16],inactive
same,max response,[17],21.4%
same,Potency,[18],inactive
same,outcome,[19],inactive
same,max response,[20],-4.65%
same,max response,[21],-8.1% (inactive)
same,activity change % (negative = inhibition),[22],0.677% (inactive)
same,Potency,[23],inactive
same,activation,[24],-5.88% (inactive)
same,activation,[25],-2.09% (inactive)
same,activation,[26],-1.56% (inactive)
same,max response,[27],-3.74% (inactive)
same,outcome,[28],inactive
same,max response,[29],5.54% (inactive)
same,max response,[30],-7.69% (inactive)
same,Potency,[31],inactive
same,max response,[32],-2.09% (inactive)
same,outcome,[33],inactive
